Experimental data from PubChem BioAssay (Tox21).
Results filed as inconclusive are left out. Activity calls are given as the source filed them. Unless noted, the call rests on the fitted dose curve; in most records, active means well fitted curve in the direction sought with a large enough effect in the repeat runs; inconclusive means weak or mixed curves; inactive means no such curve, though single readings can be large; an effect the other way counts as inactive or inconclusive.

Experiments:
[1] = qHTS assay to identify aromatase inhibitors - cell viability counter screen (AID 743084);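 further: cells stimulated with testosterone during compound exposure; nearly all actives have a fitted effect of over 55% in size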
[2] = biological target: Aryl hydrocarbon receptor (Homo sapiens) (UniProt P35869); assay: qHTS assay to identify small molecule that activate the aryl hydrocarbon receptor (AhR) signaling pathway (AID 743085);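 further: HG2L7.5c1 human HepG2 liver cells with stably integrated DRE-driven firefly reporter; series mostly up to about 70 µM; nearly all actives have a fitted effect of over 15% in size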
Summary of the method: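 Luminescence read-out: ONE-Glo reagent, 30 min at room temperature, in HG2L7.5c1 HepG2 reporter cells treated 24 h at 37C. Viability was measured beforehand by CellTiter-Fluor fluorescence after 30 min at 37C.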

[3] = qHTS assay to identify small molecule that activate the aryl hydrocarbon receptor (AhR) signaling pathway - cell viability counter screen (AID 743086);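 further: HepG2 liver cells carrying the AhR DRE luciferase reporter; series mostly up to about 70 µM; nearly all actives have a fitted effect of over 45% in size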
Summary of the method: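 HepG2-AhR-luc (HG2L7.5c1) cells, 4000/well, treated 24 h at 37 C with compound; viability measured as CellTiter-Fluor fluorescence after 30 min in the same wells as the luciferase read.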

[4] = qHTS assay to identify small molecule antagonists of the peroxisome proliferator-activated receptor gamma (PPARg) signaling pathway - cell viability counter screen (AID 743194); further: nearly all actives have a fitted effect of over 55% in size
Summary of the method: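 Cytotoxicity counter screen in PPARg-bla HEK293H cells, same wells as reporter assay. Compounds plus 50 nM rosiglitazone (final) for 17 h at 37 C, then viability read by CellTiter-Glo luminescence.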

[5] = qHTS assay for small molecule agonists of the antioxidant response element (ARE) signaling pathway (AID 743202; active means well fitted activation curve with a large enough effect in the signal ratio in the repeat runs, not every such curve was filed as active; the % refers to the signal ratio)
Summary of the method: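 HepG2 ARE-bla reporter line, 2,000 cells/well; 5 h preincubation 37 C/5% CO2; compound (DMSO) 16 h 37 C; B/G FRET substrate 2 h RT; fluorescence intensity.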

[6] = qHTS assay for small molecule agonists of the antioxidant response element (ARE) signaling pathway - cell viability counter screen (AID 743203; calls by dose curve; further: nearly all actives have a fitted effect of over 55% in size)
Summary of the method: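 Cytotoxicity was tested in parallel with the ARE reporter screen. ARE-bla HepG2 cells were exposed to compounds for 16 hrs, and viability was taken from CellTiter-Glo luminescence.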

[7] = qHTS assay for small molecule activators of the heat shock response signaling pathway - cell viability counter screen (AID 743209); further: nearly all actives have a fitted effect of over 50% in size
Summary of the method: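 Cytotoxicity counter screen run in parallel with the HSE beta-lactamase reporter, using the same wells. HeLa HSE-bla cells received compound for 5 h at 37 C; ATP-based CellTiter-Glo luminescence was measured after 30 min at room temperature.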

[8] = qHTS assay for small molecule activators of the heat shock response signaling pathway (AID 743210; active means well fitted activation curve with a large enough effect in the signal ratio in the repeat runs, with a control signal flat, not every such curve was filed as active; the % refers to the signal ratio;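 further: HeLa cells with beta-lactamase reporter driven by heat shock elements; series mostly up to about 63 µM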)
Summary of the method: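 Beta-lactamase reporter read-out: FRET substrate fluorescence after 2.5 h at RT, following 5 h compound treatment at 37 C of HeLa cells carrying HSE-driven bla reporter; quantitative HTS format.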

Measured: Potency

Chain of Aryl hydrocarbon receptor (Homo sapiens) (P35869 whole entry, looked up): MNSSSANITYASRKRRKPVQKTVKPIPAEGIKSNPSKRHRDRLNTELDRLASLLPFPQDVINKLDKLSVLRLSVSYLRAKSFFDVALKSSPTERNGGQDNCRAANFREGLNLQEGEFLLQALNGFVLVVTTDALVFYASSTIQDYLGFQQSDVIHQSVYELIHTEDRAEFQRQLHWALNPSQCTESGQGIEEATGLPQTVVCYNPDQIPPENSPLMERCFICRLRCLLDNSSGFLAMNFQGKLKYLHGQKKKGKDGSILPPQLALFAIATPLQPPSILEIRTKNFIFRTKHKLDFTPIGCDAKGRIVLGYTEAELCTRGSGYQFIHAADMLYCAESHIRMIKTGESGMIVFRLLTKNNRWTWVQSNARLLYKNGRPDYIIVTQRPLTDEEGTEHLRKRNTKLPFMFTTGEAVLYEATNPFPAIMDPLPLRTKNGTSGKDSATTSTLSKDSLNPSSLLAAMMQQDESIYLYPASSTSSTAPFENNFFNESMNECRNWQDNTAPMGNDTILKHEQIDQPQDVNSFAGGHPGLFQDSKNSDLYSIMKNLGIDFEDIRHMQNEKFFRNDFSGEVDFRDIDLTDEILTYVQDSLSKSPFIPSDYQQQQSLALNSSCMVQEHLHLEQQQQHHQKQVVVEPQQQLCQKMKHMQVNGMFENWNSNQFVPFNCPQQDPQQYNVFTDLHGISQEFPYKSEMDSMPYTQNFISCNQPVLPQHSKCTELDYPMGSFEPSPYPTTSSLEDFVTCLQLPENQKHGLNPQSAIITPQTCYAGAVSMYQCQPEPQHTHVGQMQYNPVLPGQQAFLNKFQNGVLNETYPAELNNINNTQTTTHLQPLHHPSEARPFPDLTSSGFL

Cc1ccc(C=O)s1
not listed: [8]
inactive: all other assays above

CC(C)(C)C1CCCCC1=O (configuration not stated)
inactive: all assays above

CCCCCCCCCCCCCCCCOP(=O)([O-])OCC[N+](C)(C)C
inactive: [1] | [2] | [3] | [5] | [6]

CCCCCCCCCCCCOCCOS(=O)(=O)O
not listed: [5]
inactive: all other assays above
